High-throughput results: PubChem, several laboratories
LGR2 inh – Drosophila LGR2 receptor signaling inhibition. HEK293 LGR2, CRE-luciferase, bursicon-stimulated, 4 h. AID 720647. 380,000 compounds, 0.35% hits. inhibition, % at 9.99 µM;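 active = drop in luminescence signal, shown as inhibition above about 50% in the replicate tests, limit read from the data, passing the limit was not always enough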;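 also: agonist challenge used bursicon conditioned medium at about half maximal strength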
TWEAK Fn14 block – blocks TWEAK-Fn14 interaction in a reporter cell assay. 360,000 compounds, 2% hits. TWEAK-stimulated Fn14 reporter cells, luciferase luminescence, 8 h. inhibition, % at 10 µM; in the data active = inhibition above about 50%
TROY NFkB inh – TROY signaling inhibition; inhibition, % at 10 µM; 360,000 compounds, 0.98% hits; Q293 LMP1-TROYcd NF-kB luciferase reporter, 4 h;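 active = compounds whose plate-normalised and pattern-corrected inhibition of the luciferase reporter signal at the single screening dose is 50% or more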
HSP90 inh – blocks HSP90-mediated luciferase refolding in reticulocyte lysate; Rabbit reticulocyte lysate, luciferase refolding luminescence, 3 h; inhibition, % at 5.6 µM; 290,000 compounds, 0.91% hits; AID 1789;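 active = inhibition above the screen-wide mean plus 3 SD, computed separately per campaign, cut at about 16% in these data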;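 also: inhibitors lower the luminescence because luciferase stays unfolded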
A number is an active result; n = inactive; x = no result given. In the library only some 2.2% were active in any assay of this set; here they are far more common.

SMILES	LGR2 inh	TWEAK Fn14 block	TROY NFkB inh	HSP90 inh
C[C@H]1CN([C@@H](C)CO)C(=O)c2cc(-c3ccc(C#N)cc3)cnc2O[C@@H]1CN(C)C(=O)c1ccccc1	n	x	x	x
Cc1ccc(C(C[N+](=O)[O-])c2c(N)n(C)c(=O)n(C)c2=O)cc1 (stereo not drawn)	n	n	n	n
Cc1noc(C)c1S(=O)(=O)N(C)C[C@@H]1Oc2ccc(NS(C)(=O)=O)cc2CC(=O)N([C@H](C)CO)C[C@@H]1C	n	x	x	x
N#C/C(=C\c1coc2ccc(O)cc2c1=O)C(=O)Nc1nc2ccccc2s1	n	73.3	51.7	n
S=C(Nc1ccc(Cl)c(Cl)c1)NC1CCCCC1	n	63	n	n
CC(=O)[C@H]1CC[C@H]2[C@@H]3CC=C4C[C@@H](O)CC[C@]4(C)[C@H]3CC[C@]12C	n	n	n	x
CCn1cnc2c(Nc3cc(F)cc(F)c3)nc(C#N)nc21	n	n	n	x
Cc1nn(-c2ccccc2)c(Cl)c1/C=N/Nc1ccc(S(=O)(=O)Nc2ccccc2C(=O)O)cc1[N+](=O)[O-]	n	n	52	n
Nc1ccc(OC(=O)Nc2ccc(O)cc2)cc1	n	66	n	n
Cc1noc(C)c1S(=O)(=O)N(C)C[C@@H]1OCCCC[C@@H](C)Oc2ccc(NC(=O)C3CCCCC3)cc2C(=O)N([C@H](C)CO)C[C@@H]1C	n	x	x	x
O=S(=O)(N[C@@H]1CC[C@@H](CCn2cc(-c3cccc(F)c3)nn2)O[C@@H]1CO)c1ccc(Cl)cc1	n	x	x	x
CCOC(=O)N1CCN(Cc2c(F)cccc2F)CC1	n	71	x	n
CC=Cc1ccc2n(c1=O)C[C@H]1[C@H](CO)[C@@H](C(=O)N[C@@H](C)c3ccccc3)[C@@H]2N1Cc1cccnc1 (mixture of isomers)	n	x	x	x
O=C(Nc1cccc(-c2ccc(N3CCOCC3)nn2)c1)c1ccccc1	n	n	n	x
Cc1ccn2cc(C(=O)Nc3ccc4c(c3)OCCO4)nc2c1	x	62.2	n	n
Cc1ccc(S(=O)(=O)Nc2ccc3c(c2)CC(=O)N([C@H](C)CO)C[C@H](C)[C@H](CN(C)C(=O)Nc2c(C)noc2C)O3)cc1	n	x	x	x
O=C(Oc1c(-c2ccccc2Cl)oc2ccccc2c1=O)c1ccc(Cl)cc1	n	50	n	n
O=C(Nc1ccc(Cl)cn1)c1ccc2c(Cl)c3c(nc2c1)CCC3	n	50.7	59.9	n
C[C@@H]1CN([C@@H](C)CO)C(=O)c2cc(NC(=O)C3CCCCC3)ccc2O[C@@H](C)CCCCO[C@@H]1CN(C)C(=O)c1ccccc1	n	x	x	x
CO[C@@H]1CN(C)C(=O)c2ccc(NC(=O)C3CC3)cc2OC[C@H](C)N(Cc2ccccc2)C[C@@H]1C	n	x	x	x
O=S(=O)(Nc1cccnc1)c1cccc(C(F)(F)F)c1	x	n	n	n
Cc1oc(-c2cccc(Cl)c2)nc1CN(C)C1CCOC1 (stereo not drawn)	n	n	n	n
Cc1cccc(S(=O)(=O)Nc2nc3ccccc3nc2Nc2ccc3c(c2)OCO3)c1	n	n	64.0	n
Cn1c(N)c(C(C[N+](=O)[O-])c2ccccc2Cl)c(=O)n(C)c1=O (stereo not drawn)	x	99	n	x
C[C@@H]1CN([C@@H](C)CO)C(=O)Cc2cc(NC(=O)CCCN(C)C)ccc2O[C@H]1CN(C)S(C)(=O)=O	n	x	x	x
SMILES	LGR2 inh	TWEAK Fn14 block	TROY NFkB inh	HSP90 inh
Cc1nc(N2CCN(C(=O)c3ccco3)CC2)c(C#N)c2c1CCCC2	n	n	n	n
Cc1ccc(-n2nnc(-c3cccnc3)n2)cc1	n	n	n	x
Nc1cccc(-c2cn(-c3cc4cc(C#CC5(O)CCCCC5)ccc4oc3=O)nn2)c1	x	n	n	x
COc1ccc(/C=C/C(=O)c2ccc(NC3=NCCCS3)cc2)cc1OC	n	72	n	n
COc1ccc2c3c(n(C)c2c1)[C@H](CO)N(C(=O)CC1CC1)CC31CCN(Cc2ccncc2)CC1	n	x	x	x
Oc1ccccc1N1CCN(c2ncnc3scc(-c4ccccc4)c23)CC1	n	56	n	n
O=c1c2cc3c(cc2[nH]c(=S)n1CCN1CCOCC1)OCO3	x	n	77.9	n
COc1ccc(N2CCN(c3nc(NCCc4ccc(OC)c(OC)c4)nc(OC)n3)CC2)cc1	x	n	57.0	n
CN1CCC(=NNC(=O)CN(c2cccc([N+](=O)[O-])c2)S(=O)(=O)c2ccccc2)CC1	n	n	n	n
COc1cccc(CNc2nc3cc(-c4ccccc4)sc3c(=O)n2C)c1OC	n	63	n	x
Cc1cc(NC(c2cccnc2)c2c(C)[nH]c3ccccc23)no1 (stereo not drawn)	x	n	n	16
COc1ccc(NS(=O)(=O)c2ccc3nc(COc4ccc5ccccc5c4)[nH]c3c2)cc1	n	n	n	n
CC(=O)N1[C@@H]2c3ccc(-c4ccccc4)c(=O)n3C[C@@H]2[C@@H](CO)[C@@H]1C(=O)N(C)C	n	x	x	x
CCN(CC(=O)Nc1ccc(NC(C)=O)cc1)C(=O)c1ccc(COc2ccc(C(C)(C)C)cc2)cc1	n	53	n	x
O=C(/C=C/c1ccccc1)NC(NC(=S)Nc1ccc(Cl)cc1Cl)C(Cl)(Cl)Cl (stereo not drawn)	x	64	n	n
CCOc1ccc(C(=O)Nc2cccc(C)n2)cc1	x	63.5	n	n
COCC(=O)N1C[C@@H]2[C@H](c3ccccc31)[C@@H](CO)N2C(=O)c1ccccc1F	n	x	x	x
Cn1c(NCCO)nc2c1c(=O)n(Cc1cccc(Cl)c1)c(=O)n2C	n	n	n	n
COc1ccc(N=Cc2c(O)c3ccccc3oc2=O)cc1	n	n	n	n
O=C(NC12CC3CC(CC(C3)C1)C2)N1CCN(c2nc(-c3ccccc3)cs2)CC1	x	71	x	n
C=CCNC(=O)COc1ccccc1C#N	n	n	n	n
CC(=O)Nc1ccc(Oc2sc(C(=O)c3ccccc3)c(N)c2C#N)cc1	x	53	n	n
Cc1cc(C)c(C(=O)Cn2nc(C(=O)O)c3ccccc3c2=O)cc1C	n	n	n	n
C[C@@H]1CN([C@H](C)CO)C(=O)c2cc(NS(=O)(=O)c3ccc(F)cc3)ccc2O[C@@H](C)CCCCO[C@H]1CN(C)S(=O)(=O)c1cccs1	n	x	x	x
O=C1CC(c2ccc(O)cc2)Oc2cc(O)cc(O)c21 (stereo not drawn)	n	n	n	n
SMILES	LGR2 inh	TWEAK Fn14 block	TROY NFkB inh	HSP90 inh
CCCNC(=O)c1ccccc1C(=O)NCCC	n	89	n	n
O=C(C1CCOCC1)N1C[C@@H]2[C@H](c3ccccc31)[C@H](CO)N2C(=O)Nc1cccc(F)c1	n	x	x	x
C/C(=N/Nc1ccc(C(=O)c2c(C)cc3ccccn23)cc1[N+](=O)[O-])c1ccc(O)cc1	n	53	n	x
C[C@H]1CN([C@@H](C)CO)S(=O)(=O)c2ccc(C3=CCCCC3)cc2O[C@@H]1CN(C)C(=O)c1ccc(F)cc1	n	x	x	x
Cc1ccccc1Cn1ccc(-c2ccc3c(c2)OCO3)n1	x	n	n	n
O=C(C[C@H]1C[C@@H]2c3cc(NC(=O)c4cccnc4)ccc3O[C@@H]2[C@H](CO)O1)NC1CCCC1	n	x	x	x
